Out of some 5,500 compounds screened, about 2,000 (36%) were called active. Not shown: some 18% with an inconclusive outcome. No stated cut-off is given here; in the data, active means normalized growth mostly below about 0.91 (no sharp cut-off); inconclusive means no clear call, values can overlap the other calls; inactive means mostly above about 0.92. Some of the results follow.
Experiment: chemical genetic growth profiling, strain panel (AID 1159580);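 further: tested at 20 µM; growth read once vehicle control cultures reached saturation at 30 °C; 1 = growth at the plate median or of vehicle wells; lower values mean less growth of the strain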
Settings: growth OD

Measured: normalized growth

COc1ccc(C(C)=O)cc1CSC(=NS(=O)(=O)c1ccccc1)Nc1cccc(F)c1
inactive: S. cerevisiae deletion strains, locus YAL013W, strain DEP1, hits give low values 1.01 | S. cerevisiae deletion strains, locus YBR229C, strain ROT2, hits give low values 0.993 | S. cerevisiae deletion strains, locus YDL101C, strain DUN1, hits give low values 0.988 | S. cerevisiae deletion strains, locus YDL134C, strain PPH21, hits give low values 0.994 | S. cerevisiae deletion strains, locus YDR150W, strain NUM1, hits give low values 0.913 | S. cerevisiae deletion strains, locus YEL061C, strain CIN8, hits give low values 0.974 | S. cerevisiae deletion strains, locus YGR078C, strain PAC10, hits give low values 1.02 | S. cerevisiae deletion strains, locus YHR030C, strain SLT2, hits give low values 0.944 | S. cerevisiae deletion strains, locus YHR087W, strain rtc3, hits give low values 0.981 | S. cerevisiae deletion strains, locus YJR043C, strain POL32, hits give low values 1.01 | S. cerevisiae deletion strains, locus YJR075W, strain HOC1, hits give low values 0.981 | S. cerevisiae deletion strains, locus YKL190W, strain CNB1, hits give low values 0.984 | S. cerevisiae deletion strains, locus YLR039C, strain RIC1, hits give low values 0.876 | S. cerevisiae deletion strains, locus YLR058C, strain SHM2 (second series), hits give low values 1 | S. cerevisiae deletion strains, locus YLR085C, strain ARP6, hits give low values 0.921 | S. cerevisiae deletion strains, locus YLR262C, strain YPT6, hits give low values 0.915 | S. cerevisiae deletion strains, locus YML094W, strain GIM5, hits give low values 0.973 | S. cerevisiae deletion strains, locus YMR219W, strain ESC1, hits give low values 0.999 | S. cerevisiae deletion strains, locus YMR263W, strain SAP30, hits give low values 0.998 | S. cerevisiae deletion strains, locus YMR307W, strain GAS1, hits give low values 0.737 | S. cerevisiae deletion strains, locus YNL153C, strain GIM3, hits give low values 1.03 | S. cerevisiae deletion strains, locus YNL298W, strain CLA4 (second series), hits give low values 0.963 | S. cerevisiae deletion strains, locus YNL322C, strain KRE1, hits give low values 0.98 | S. cerevisiae deletion strains, locus YNR030W, strain Alg12, hits give low values 0.952 | S. cerevisiae deletion strains, locus YPL055C, strain LGE1, hits give low values 1.02 | S. cerevisiae deletion strains, locus YPL241C, strain CIN2, hits give low values 0.983 | S. cerevisiae deletion strains, locus YPR135W, strain CTF4, hits give low values 1.03 | S. cerevisiae strains, strain wild type, hits give low values 0.988
